Unmarked numbers belong to inactive results. The rule behind the calls is not given here.
B1: design_611_394c5ea9-a0d3-47c4-9d48-89ba6a28fdd0_749_dldesign_0_cycle1_af2pred (protein)
chain: AAAEAAAERARQAAKAAMKSLTLAYEALGKPEQAKEDIAKVEKAIEEDPEKGAALARELAAQAAREAIKANAA
B2: design_611_394c5ea9-a0d3-47c4-9d48-89ba6a28fdd0_1101_dldesign_0_cycle1_af2pred (protein)
chain: MGGELLLDVMRAAAEAQREIAELGKEKGIPEEVTQALINRVSAAVAAVAKAAIAGDDAAKAAAAAARAAIDATLAEARAL
B3: design_611_394c5ea9-a0d3-47c4-9d48-89ba6a28fdd0_1451_dldesign_0_cycle1_af2pred (protein)
chain: AQAIEVANKTAAAMKKQAEALAAEGEANPETAWKHYETAAKLYEIAADMVAAAGGDPAVAAALKAKAAEYKAKAKAAKAA
B4: design_611_394c5ea9-a0d3-47c4-9d48-89ba6a28fdd0_1184_dldesign_0_cycle1_af2pred (protein)
chain: GEAARERGEELVKEAEAALAAAKAAAAADPAAGLAAANAAIGLAVERMEELARLGPEARPAIERLTAIATELSKLALALKAAL
B5: design_611_394c5ea9-a0d3-47c4-9d48-89ba6a28fdd0_705_dldesign_0_cycle1_af2pred (protein)
chain: AEAQEQAKKEYEKAKAVADAALATAKATGDVTAQQAKVLDAAIEAAKKAQELGDGETANKVMQVATKAMTAMAAAG
B6: design_611_394c5ea9-a0d3-47c4-9d48-89ba6a28fdd0_1469_dldesign_0_cycle1_af2pred (protein)
chain: GKERAVEIMRRGLTEVAKEALKVSPEVAGVVQTALAKAIGAAAESMEKALEVLKKGAEEAEKLDPEIGKKVREVLKKVEEAYKE
B7: design_611_394c5ea9-a0d3-47c4-9d48-89ba6a28fdd0_1121_dldesign_0_cycle1_af2pred (protein)
chain: SSSYEEVTAEMAAITAKAQEGVEAAKKDPAEAKKIAAEIAAKAKEIAASGFSEGAAQMAKNAAARVQKVIDAELAK
B8: design_611_394c5ea9-a0d3-47c4-9d48-89ba6a28fdd0_1130_dldesign_0_cycle1_af2pred (protein)
chain: MEEELKKISQAAAQAQQAAIDAKDPALRAELAQAAVEIMKLMDKAAKSTPEEAKKLAEEAEKIAEEAQKKAKASG
B9: design_611_394c5ea9-a0d3-47c4-9d48-89ba6a28fdd0_1238_dldesign_0_cycle1_af2pred (protein)
chain: SAADEQAKAIAVASTQSILDQAKKILEEHPEIKEEGEKLVEEIKKLLEKAKTGDAATASKALSESLELYGKLAELAK
B10: design_611_394c5ea9-a0d3-47c4-9d48-89ba6a28fdd0_908_dldesign_0_cycle1_af2pred (protein)
chain: AAAAARAAAVAAAEAAAAEAIKELKAAAEEAKTATPEEAAKLMNEMLAKASRQALAMQASGDPAAAAAGARLIAAAVEYAKEIDEAIR
B11: design_611_394c5ea9-a0d3-47c4-9d48-89ba6a28fdd0_1283_dldesign_0_cycle1_af2pred (protein)
chain: DTAAAQGLLAGVQAFTRRRFEAAERALRAGDREAMLAAARDLETAADIAEATAKQVPPALAAQAQALAKQARERAEEARRAAEA
B12: design_611_394c5ea9-a0d3-47c4-9d48-89ba6a28fdd0_785_dldesign_0_cycle1_af2pred (protein)
chain: LKAEAEKLAKEAAAKAKEAAAAGDAVAALAYQAAANMARSALRADPESAAKLLEVGRALKQQGDATHAAFKA
B13: design_611_394c5ea9-a0d3-47c4-9d48-89ba6a28fdd0_1153_dldesign_0_cycle1_af2pred (protein)
chain: MEEKKKKIEEEANKVIEEATKVAELAKKHPAMRPALIAANAAISMANNAIRNIENVESAEKQLKVAKALMEYAKATAKALLAAA
B14: design_611_394c5ea9-a0d3-47c4-9d48-89ba6a28fdd0_881_dldesign_0_cycle1_af2pred (protein)
chain: GAAEAAKALAKGVAASVKRLAKEGLEEAKKDPEKGRAILENAKTFAEAVKATDPEIGDKALKYVEEAKKEAEKIVKE
B15: design_611_394c5ea9-a0d3-47c4-9d48-89ba6a28fdd0_940_dldesign_0_cycle1_af2pred (protein)
chain: MKVEEAGNKAKALLVATANAAIAADPARAQEIAKKMAEGIEKIDKLTEEEKKKLDEYSEEEQAKKVEELGKELAKEIA
B16: design_611_394c5ea9-a0d3-47c4-9d48-89ba6a28fdd0_765_dldesign_0_cycle1_af2pred (protein)
chain: SSREGAAQLLLDVAKQAAAALKAAGGDEERAKKILEEAKKAAATTFEETQKALAKAAREAVKYQAAVEAA
B17: design_611_394c5ea9-a0d3-47c4-9d48-89ba6a28fdd0_1178_dldesign_0_cycle1_af2pred (protein)
chain: AELLAAAGELAVEAARYAAEADRFGPEAAPAAELFREAQKLAVQANQNPATAAEYYAKAKELMKKGKELMKKAKA
B18: design_611_394c5ea9-a0d3-47c4-9d48-89ba6a28fdd0_1531_dldesign_0_cycle1_af2pred (protein)
chain: AQAQVEAMARNAAAGMRALARADGHPDVGEEMAALVLADPVEGARRAVELARERLSPEVAAAVAEIARIQIETA
B19: design_611_394c5ea9-a0d3-47c4-9d48-89ba6a28fdd0_637_dldesign_0_cycle1_af2pred (protein)
chain: SEETKEVAEAAVNAAEQAIKLAKELGDKEIEEKAKKLKEEAKKAAKKGAEALPEAKKLAREAFTLAAKALALYAKAKA

Biological target: CD276, Q5ZPR3
Sequence (Q5ZPR3 whole entry): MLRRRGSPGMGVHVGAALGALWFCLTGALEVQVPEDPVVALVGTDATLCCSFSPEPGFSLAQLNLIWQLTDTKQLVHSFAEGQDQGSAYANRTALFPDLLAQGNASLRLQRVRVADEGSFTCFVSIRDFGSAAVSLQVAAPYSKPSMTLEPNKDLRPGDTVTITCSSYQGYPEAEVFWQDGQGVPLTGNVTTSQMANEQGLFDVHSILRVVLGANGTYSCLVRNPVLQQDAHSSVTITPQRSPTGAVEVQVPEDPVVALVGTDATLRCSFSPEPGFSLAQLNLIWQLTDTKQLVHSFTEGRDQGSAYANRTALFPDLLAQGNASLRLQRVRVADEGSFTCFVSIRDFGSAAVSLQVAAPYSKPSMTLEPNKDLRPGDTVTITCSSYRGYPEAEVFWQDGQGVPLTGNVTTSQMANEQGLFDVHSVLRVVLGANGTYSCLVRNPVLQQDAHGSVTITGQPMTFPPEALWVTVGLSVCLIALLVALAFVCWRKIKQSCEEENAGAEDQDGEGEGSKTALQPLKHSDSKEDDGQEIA

Binder	binding in a display sort
B1	not found
B2	not found
B3	not found
B4	not found
B5	not found
B6	not found
B7	not found
B8	not found
B9	not found
B10	not found
B11	not found
B12	not found
B13	not found
B14	not found
B15	not found
B16	not found
B17	not found
B18	not found
B19	not found

Source: publication PMC13494018
